Source: PubChem (several laboratories)
Most compounds without a hit are left out; they make up all but 2.3% or so of the library.
HSP90 inh: blocks HSP90-mediated luciferase refolding in reticulocyte lysate. Rabbit reticulocyte lysate, luciferase refolding luminescence, 3 h. inhibition, % at 5.6 µM. 0.91% of 290,000 active. AID 1789;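 active = inhibition above the screen-wide mean plus 3 SD, computed separately per campaign, cut at about 16% in these data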;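 also: 0% = DMSO wells and 100% = 60 µM geldanamycin wells; inhibitors lower the luminescence because luciferase stays unfolded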
SENP8 block-1: blocks human SENP8 cleavage of Nedd8 substrate. Q96LD8. recombinant SENP8, Nedd8 substrate fluorescence. inhibition, % at 20 µM. 0.64% of 360,000 active; in the data active = inhibition mostly above about 40%, no sharp cut-off; inactive = mostly below about 27%
Target sequence (Q96LD8 whole entry, looked up): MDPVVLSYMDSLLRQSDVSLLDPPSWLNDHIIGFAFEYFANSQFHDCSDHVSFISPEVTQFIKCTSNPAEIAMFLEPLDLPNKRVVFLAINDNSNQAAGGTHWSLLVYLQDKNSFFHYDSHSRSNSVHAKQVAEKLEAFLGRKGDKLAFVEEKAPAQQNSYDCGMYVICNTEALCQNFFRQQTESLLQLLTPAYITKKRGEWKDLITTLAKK
SENP6 inh: SENP6 protease inhibition | Recombinant SENP6 catalytic domain, aminoluciferin luminescence | 1.8% of 330,000 active | inhibition, % at 10 µM | Q9GZR1 | AID 2599;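 active = inhibition above about 50% at the single tested dose, limit read from the data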;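 also: plate controls were DMSO wells with enzyme for no effect and DMSO wells lacking enzyme for full effect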
SENP7 inh: SENP7 protease inhibition; Q9BQF6; recombinant SENP7, Z-RLRGG-aminoluciferin luminescence, 40 min; inhibition, % at 5 µM; 1.5% of 330,000 active; AID 434973;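 active = inhibition above about 50% at the single test dose, limit read from the data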;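 also: plate controls were DMSO with enzyme for no effect and no enzyme buffer wells for full effect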
Target sequence (Q9BQF6 706-1050 limits assumed): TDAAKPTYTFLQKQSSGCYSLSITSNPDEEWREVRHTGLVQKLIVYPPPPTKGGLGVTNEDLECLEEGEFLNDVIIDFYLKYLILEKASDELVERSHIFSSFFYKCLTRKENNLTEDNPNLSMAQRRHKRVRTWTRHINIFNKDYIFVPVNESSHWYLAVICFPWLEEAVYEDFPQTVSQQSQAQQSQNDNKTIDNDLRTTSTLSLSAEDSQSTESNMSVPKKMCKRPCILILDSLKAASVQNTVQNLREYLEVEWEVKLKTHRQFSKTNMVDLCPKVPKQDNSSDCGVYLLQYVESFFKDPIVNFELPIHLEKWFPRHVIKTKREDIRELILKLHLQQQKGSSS
LGR2 inh: blocks bursicon-induced cAMP signaling via Drosophila LGR2 | 0.35% of 380,000 active | inhibition, % at 9.99 µM | HEK293 LGR2, CRE-luciferase, bursicon-stimulated, 4 h;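 active = drop in luminescence signal, shown as inhibition above about 50% in the replicate tests, limit read from the data, passing the limit was not always enough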;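 also: agonist challenge used bursicon conditioned medium at about half maximal strength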
SENP8 block-2: SENP8 protease inhibition; Q96LD8; purified SENP8, Z-RLRGG-aminoluciferin cleavage, luminescence; inhibition, % at 10 µM; 1.2% of 330,000 active; in the data active = inhibition above about 50%
SENP8 inh conf: confirmation of human SENP8 protease inhibitors; inhibition, % at 25 µM; shares compounds with SENP8 block-1; 15% of 1,400 active; purified SENP8, Nedd8-AMC/pro-Nedd8 cleavage fluorescence, 30 min; in the data active = inhibition mostly above about 39%, no sharp cut-off; inactive = mostly below about 34%
An asterisk follows results filed as active.

How did COc1ccc(/C=C2\CCCCC2=O)cc1 do in these assays?
SENP8 block-1: 7; SENP6 inh: -20; SENP7 inh: -8; LGR2 inh: -16; SENP8 block-2: -11

Results for CC(C)(C)OC(=O)N1Cc2ccccc2C[C@H]1C(=O)O ?
HSP90 inh: -1; SENP8 block-1: 40*; SENP6 inh: 15; SENP7 inh: 6; LGR2 inh: 2; SENP8 block-2: 3; SENP8 inh conf: 68*

Results for Cc1ccc(-n2nc3ccc(NC(=O)c4ccco4)cc3n2)cc1 ?
HSP90 inh: -4; SENP8 block-1: -498; SENP6 inh: 1; SENP7 inh: -2; LGR2 inh: -24; SENP8 block-2: -4

How did O=C(COc1ccc(Br)cc1CO)Nc1ccc(F)cc1 do in these assays?
HSP90 inh: 2; SENP8 block-1: 41*; SENP6 inh: -16; SENP7 inh: -6; LGR2 inh: -5; SENP8 block-2: -11; SENP8 inh conf: 18

Results for C/C(=C\C(=O)c1ccccc1)Nc1ccc(O)cc1 ?
HSP90 inh: 8; SENP8 block-1: 84*; SENP6 inh: 9; SENP7 inh: 17; SENP8 block-2: -5; SENP8 inh conf: 16

Results for COc1ccc2c3c([nH]c2c1)[C@H](CO)N(C(=O)c1cnccn1)CC31CN(S(=O)(=O)c2ccccc2)C1 ?
LGR2 inh: 16

How did O=C(Nc1ccccc1)[C@@H]1[C@@H](CO)[C@@H]2Cn3c(cccc3=O)[C@H]1N2C(=O)c1ccccc1 do in these assays?
LGR2 inh: 3

Results for COc1ccc(NC2CS(=O)(=O)CC2NCc2ccccc2)cc1 (stereo not drawn) ?
HSP90 inh: 1; SENP8 block-1: 40*; SENP6 inh: 7; SENP7 inh: 3; SENP8 block-2: -3; SENP8 inh conf: 15

How did Cc1ccc(C=Nc2ccc(N(C)C)cc2)o1 do in these assays?
HSP90 inh: -1; SENP8 block-1: 45*; SENP6 inh: 11; SENP7 inh: 14; LGR2 inh: -42; SENP8 block-2: -33; SENP8 inh conf: 14

What do the screens show for `O=C(N[C@@H]1C=C[C@@H](CC(=O)N2CCC(Cc3ccccc3)CC2)O[C@@H]1CO)c1cnccn1`?
LGR2 inh: -10

Results for CN(C)C(=O)C[C@H]1C[C@@H]2c3cc(NC(=O)c4cccnc4)ccc3O[C@@H]2[C@H](CO)O1 ?
LGR2 inh: -24

How did CNC[C@@H]1OCCCC[C@H](C)Oc2ccc(NC(=O)Nc3ccc(C(F)(F)F)cc3)cc2C(=O)N([C@@H](C)CO)C[C@@H]1C do in these assays?
LGR2 inh: 12

How did CCSc1nnc(NC(=O)c2cccs2)s1 do in these assays?
HSP90 inh: -1; SENP8 block-1: -41; SENP6 inh: -2; SENP7 inh: 2; LGR2 inh: 1; SENP8 block-2: -17

Results for CC(C(=O)NCCN1CCOCC1)(c1ccccc1)c1ccccc1 ?
HSP90 inh: -2; SENP8 block-1: 67*; SENP6 inh: -17; SENP7 inh: 0; LGR2 inh: -3; SENP8 block-2: -4; SENP8 inh conf: 6

Results for CS(=O)(=O)N(CC(=O)N/N=C/c1cccc2c1OCCO2)c1ccccc1Br ?
HSP90 inh: -1; SENP8 block-1: -89; SENP6 inh: 16; SENP7 inh: 10; SENP8 block-2: 3

What do the screens show for `C[C@H](CO)N1C[C@H](C)[C@H](CN(C)C(=O)Cc2ccccc2)OCCCC[C@H](C)Oc2ccc(NC(=O)Nc3ccc4c(c3)OCO4)cc2C1=O`?
LGR2 inh: 13

How did COC(=O)N/N=C/c1cccc(OC(=O)c2ccc3c(c2)OCO3)c1 do in these assays?
HSP90 inh: -1; SENP8 block-1: 20; SENP6 inh: 39; SENP7 inh: 32; SENP8 block-2: 7

How did NS(=O)(=O)c1ccc(N/N=C/c2ccc3c(c2)OCO3)c([N+](=O)[O-])c1 do in these assays?
HSP90 inh: -1; SENP8 block-1: 44*; SENP6 inh: -17; SENP7 inh: -14; LGR2 inh: 0; SENP8 block-2: -23; SENP8 inh conf: 10

What do the screens show for `Cc1ccc(NC(=O)c2ccc(CN3CCc4ccccc4C3)cc2)cc1`?
HSP90 inh: -1; SENP8 block-1: 71*; SENP6 inh: 21; SENP7 inh: 12; SENP8 block-2: 6; SENP8 inh conf: 29

What do the screens show for `C[C@H](CO)N1C[C@H](C)[C@H](CN(C)Cc2ccc(C(F)(F)F)cc2)Oc2ccc(NC(=O)NC3CCCCC3)cc2C1=O`?
LGR2 inh: 9

What do the screens show for `COc1ccc(CNC(=O)[C@@H](NC(=O)C2CCN(C(=O)[C@@H](N)Cc3ccccc3)CC2)C(C)C)cc1`?
HSP90 inh: 0; SENP8 block-1: 54*; SENP6 inh: 2; SENP7 inh: 6; SENP8 block-2: 2; SENP8 inh conf: 16

Results for Cc1ccc(Sc2ccc(/C=N/O)cc2[N+](=O)[O-])cc1 ?
HSP90 inh: -4; SENP8 block-1: 42*; SENP6 inh: 7; SENP7 inh: 4; SENP8 block-2: -13; SENP8 inh conf: 17

How did Cc1ccc(NNC(=O)c2c(C)noc2C)cc1Cl do in these assays?
HSP90 inh: 0; SENP8 block-1: 54*; SENP6 inh: -3; SENP7 inh: -5; LGR2 inh: 1; SENP8 block-2: -4; SENP8 inh conf: 17

Results for CC(C)=CCc1c2c(c3occ(-c4ccc(O)c(O)c4)c(=O)c3c1O)C=CC(C)(C)O2 ?
SENP8 block-1: 26; LGR2 inh: -12

What do the screens show for `COc1cc(C)c(S(=O)(=O)NCc2cccs2)cc1C`?
HSP90 inh: 1; SENP8 block-1: 41*; SENP6 inh: -13; SENP7 inh: 14; LGR2 inh: -10; SENP8 block-2: -10; SENP8 inh conf: 11

Results for CCC(=O)N1[C@H](CO)[C@H](c2ccccc2)C12CN(C(=O)NC1CCCC1)C2 ?
LGR2 inh: 2

How did CCOc1ccc(OCCSc2nc3ccccc3o2)cc1 do in these assays?
HSP90 inh: 1; SENP8 block-1: 47*; SENP6 inh: -8; SENP7 inh: 1; SENP8 block-2: 3; SENP8 inh conf: 1

How did Cc1ccc(NC(=O)CS(=O)CC(=O)NCCCc2ccccc2)cc1Cl (stereo not drawn) do in these assays?
HSP90 inh: -1; SENP8 block-1: 41*; SENP6 inh: -8; SENP7 inh: 0; SENP8 block-2: -5; SENP8 inh conf: 17

How did CO[C@H]1CN(C)C(=O)c2cc(NC(C)=O)ccc2OC[C@@H](C)N(Cc2ccccc2C(=O)O)C[C@H]1C do in these assays?
LGR2 inh: 1

Results for COc1ccc(NC(=O)[C@@H]2[C@@H]3C(=O)N(C4CCCCC4)C(=O)[C@@H]3C3c4ccccc4C=CN32)cc1 (stereo partly drawn) ?
HSP90 inh: 3; SENP8 block-1: 64*; SENP6 inh: 9; SENP7 inh: 6; SENP8 block-2: 2; SENP8 inh conf: 38*
